# Shown are actives, neighbours in structure and some others; about 1.6% of the full set was active somewhere.
# PfHsp40 rescue: rescue of PfHsp40-mediated yeast toxicity | S. cerevisiae expressing PfHsp40, growth rescue, ATP luminescence | growth rescue, % at 12.5 µM | hit rate 0.68% among 340,000 | AID 504582; in the data active = growth rescue above about 28%, passing the limit was not always enough;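 note: yeast W303a lacking pdr1 and pdr3 grown in galactose medium; growth measured after three days at 30 °C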
# RN4220 kill: kills Staphylococcus aureus RN4220; S. aureus RN4220 growth, OD600, 16 h; hit rate 0.33% among 330,000; inhibition, % (test concentration not listed); in the data active = inhibition above about 85%;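 note: plate controls were untreated cells for no effect and reference antibiotic for full effect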
# CCHF vOTU inh: CCHFV vOTU protease inhibition. Pep-AMC fluorescence. hit rate 0.55% among 370,000. inhibition, % at 11.5 µM; in the data active = inhibition above about 30%; note: 0% = vehicle wells with enzyme and 100% = no enzyme wells
# ugtP null kill: compounds lethal to S. aureus RN4220 ugtP deletion mutant | OD600 growth, 16 h | AID 1259309 | growth inhibition, % (test concentration not listed) | hit rate 0.54% among 330,000; in the data active = growth inhibition above about 68%;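 note: plate controls were untreated wells for no effect and antibiotic for full effect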
# BJeLR lethal: kills HRASV12-expressing BJeLR cells. BJeLR (HRASV12) viability, CellTiter-Glo ATP luminescence, 48 h. inhibition, % (no concentration beside the values). hit rate 0.17% among 300,000. AID 1554; in the data active = inhibition above about 50%
# * = called active by the depositor; ? = inconclusive; nt = no result given.
SMILES,PfHsp40 rescue,RN4220 kill,CCHF vOTU inh,ugtP null kill,BJeLR lethal
Cc1csc2nc(O)c(C(=O)NCCCc3ccccc3)c(=O)n12,289*,7,0,18,6
Cc1c(C(=O)NN=Cc2ccc(N(C)C)cc2)[nH]c2ccc(Cl)cc12,nt,-4,nt,-2,nt
CCCCCCCSc1nsc(N)n1,4,8,3,89*,1
COc1cccc(C(=O)NC2C(=O)N3C(C(=O)O)=C(COC(C)=O)CSC23)c1 (stereo not drawn),1,nt,5,nt,nt
C#CCOCCOCCOCCNc1nc(N2CCN(C(=O)C(CCC(=O)O)n3cc(C(N)CO)nn3)CC2)nc(N2CCN(C(=O)C(Cc3ccc(O)cc3)n3cc(C(N)C(C)CC)nn3)CC2)n1 (stereo not drawn),nt,1,nt,-8,nt
Cc1ccc(NC(=O)CSc2nsc(SCC(=O)Nc3ccc(C)cc3C)c2C#N)c(C)c1,55*,nt,-7,nt,0
CC(NC(=O)COC(=O)/C=C/c1ccc(Cl)cc1)c1ccccc1 (stereo not drawn),32*,-1,0,-4,8
Cc1c2n(c3ccccc13)CCC2=NO,nt,2,nt,7,nt
O=C(/C=C/c1ccco1)NC(=S)Nc1cccc(-c2nc3ccccc3o2)c1,-1,15,10,98*,44
CN1CCN(C(=O)c2cc(COc3ccc(F)cc3Cl)on2)CC1c1ccccc1 (stereo not drawn),139*,4,0,6,1
COc1ccc(-c2ccc(/C=C3\C(=O)N(c4ccccc4)N=C3c3ccccc3)o2)c([N+](=O)[O-])c1,0,-7,-2,2,2
CC(=O)Nc1ccc(C(=O)NN=Cc2ccc(F)cc2)cc1,nt,3,nt,11,nt
CCOc1ccc(CNC(=S)NCc2ccc(OCC)cc2)cc1,-1,1,4,-3,-1
CC[C@@]12C(=O)N(c3cccc(Cl)c3)C(=O)N1C(c1ccc(Br)cc1)C1C(=O)N(C(C)(C)C)C(=O)C12 (stereo partly drawn),nt,4,nt,-29,nt
O=C(NC(=S)Nc1ccccc1N1CCOCC1)c1ccc(Br)cc1,6,-8,-10,94*,-22
COc1ccc(N(C(=O)c2cccnc2)S(=O)(=O)c2ccc(Cl)cc2)cc1,1,3,-3,-11,8
Cn1c(S(=O)(=O)c2ccc([N+](=O)[O-])cc2)nc(Br)c1Br,-1,98*,-12,95*,1
O=C(NNC(=O)c1ccccc1OCc1ccccc1)c1ccccc1O,3,21,8,8,30
O/N=C/c1cc(Br)ccc1OCc1cccc(F)c1,279*,nt,21,nt,13
COc1ccc(N/N=C(\C#N)C(=N)N2CCCCC2)cc1,-1,nt,-2,nt,-2
CCCCNC(=O)C1CC=CC2CCN(C3CC3)C(=O)C21 (stereo not drawn),nt,5,nt,2,nt
O=C(OCC(=O)C12CC3CC(CC(C3)C1)C2)c1ccc(CO)cc1,1,0,5,0,nt
CC(=O)C1=C(c2ccc(Br)cc2)C(=O)c2ccccc2C1=O,?,97*,23,97*,29
O=S(=O)(/C=C/c1ccccc1)NC1CCCCCC1,63*,10,6,-16,-5
O=C(NN=Cc1sc(=O)n(Cc2ccc(Br)cc2)c1Cl)c1ccco1,nt,0,nt,1,nt
SMILES,PfHsp40 rescue,RN4220 kill,CCHF vOTU inh,ugtP null kill,BJeLR lethal
CCc1ccc([C@@H]2CC=C(C(=O)O)[C@H](c3cccc(Cl)c3)N2S(=O)(=O)c2ccc(C)cc2)cc1,156*,nt,15,nt,nt
CCCOc1cccc(C2C(C(=O)c3cc4ccccc4o3)=C(O)C(=O)N2c2cc(C)on2)c1 (stereo not drawn),-1,100*,18,100*,1
CN(CC=CC#CC(C)(C)C)Cc1cccc2ccccc12,nt,-6,nt,89*,nt
O=C(CNC(=O)c1ccc2c(c1)OCCO2)NN=Cc1ccco1,nt,2,nt,6,nt
CCCOC(=O)C[N+](C)(C)CCOC1CC2CCC1(C)C2(C)C (stereo not drawn),0,-4,-4,10,-6
O=C(CSc1ncn[nH]1)NN=Cc1ccc(C(F)(F)F)cc1,nt,1,nt,1,nt
COc1ccc2c(c1)C(C)=CC(C)(C)N2S(=O)(=O)c1ccc(Br)cc1,22,-2,-2,86*,49
Cc1cc(NN=Cc2c(O)ccc3ccccc23)nc(-c2ccccc2O)n1,nt,99*,nt,98*,nt
CC(/C=C/c1ccc2c(c1)OCO2)=NNC(=O)COc1ccccc1C,nt,9,nt,-1,nt

# Assay outcomes (PubChem)
